Active and inactive are the calls of the source.

Data on nine compounds can be found in PubChem BioAssay.

Assay [1] is described as follows: binders of probe aFSTL3 on microarray, primary screen, stem cell growth factor project, biochemical, small-molecule microarray, fluorescence 635/667 (AID 1064).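 Further: measures binding of the biotinylated anti-FSTL3 antibody to printed compounds.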 The conditions noted are these: higher = more signal.
The nature of assay [2]: binders from COS7 lysate, DM2A8 probe, primary screen, torsin A project, cell lysate, small-molecule microarray, fluorescence 635/667 (AID 1065). Conditions: higher = more signal, COS7 lysate expressing mutant human TOR1A.
Assay [3] can be described thus: binders of probe aFGF2 on microarray, primary screen, stem cell growth factor project, biochemical, small-molecule microarray, fluorescence 635/667 (AID 1067).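 Further: measures binding of biotinylated aFGF2 protein to printed compounds on slides; z-score merges feature fluorescence and signal-to-noise across triplicate slides.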 The conditions noted are these: higher = more signal.
Assay [4] is described as follows: binders of probe aFGF10 on microarray, primary screen, stem cell growth factor project, biochemical, small-molecule microarray, fluorescence 635/667 (AID 1071).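 Further: score merges 667 nm spot intensity and signal to noise from triplicate slides.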 The conditions noted are these: higher = more signal.
The target of assay [5] is Neurogenic locus notch homolog protein 2 (Homo sapiens) (UniProt Q04721). Nature of the assay: Notch2 binders on small-molecule microarrays, primary screen, biochemical, small-molecule microarray, 635 nm fluorescence, stem cell growth factors (AID 1073). Conditions: Notch2 binding, higher = more signal.
Assay [6] addresses Pro-neuregulin-1, membrane-bound isoform (Homo sapiens) (UniProt Q02297). Nature of the assay: NRG1 binders on small-molecule microarrays, primary screen, psychiatric disease protein project, biochemical, small-molecule microarray, fluorescence 635/667 (AID 1075).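 Further: score combines 667 nm spot fluorescence with signal to noise.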 Conditions: NRG1 binding, 635 nm fluorescence, higher = more signal.
The subject of assay [7] is Neuregulin-1 EGF-like domain. Description: binders of neuregulin-1 EGF-like domain, primary screen, biochemical, small-molecule microarray, 635 nm fluorescence (AID 1081).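 Further: binding of the protein to compounds printed on small-molecule microarray slides.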 Conditions: small-molecule microarray binding, higher = more signal.
Assay [8] can be described thus: FRG1 promoter luciferase signal modulators, primary screen, FRG1 inhibition for FSHD, cell-based, C2C12 myotubes, firefly/Renilla luciferase, luminescence (AID 1084). Conditions: higher = more signal, called active from +8 up or from −8 down.
The nature of assay [9]: binders of probe aFST on microarray, primary screen, stem cell growth factor project, biochemical, small-molecule microarray, fluorescence 635/667 (AID 1086).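 Further: score merges 667 nm fluorescence with signal-to-noise of each printed compound spot.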 The conditions noted are these: higher = more signal.
Assay [10] is described as follows: binders of probe aHhip on microarray, primary screen, stem cell growth factor project, biochemical, small-molecule microarray, fluorescence 635/667 (AID 1087).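 Further: score merges spot fluorescence at 667nm with spot signal to noise ratio.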 The conditions noted are these: higher = more signal.
Assay [11] deals with PRMT1 (protein arginine N-methyltransferase 1). Description: PRMT1 binders on small-molecule microarrays, primary screen, biochemical, small-molecule microarray, 635 nm fluorescence (AID 1088).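 Further: binding of Prmt1 protein to compounds spotted on small-molecule microarray slides.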 Conditions: small-molecule microarray binding, higher = more signal.
Assay [12] can be described thus: yeast growth modulation, basal conditions, primary screen, YJM789 clinical isolate, OD600, 24 h (AID 1089).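 Further: growth of clinical yeast isolate S. cerevisiae YJM 789 seeded 1000 cells per well; test concentration not given here.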 Conditions: S. cerevisiae YJM789 growth, higher = more signal, called active from +8 up or from −8 down.
Assay [13] in a line: fission yeast growth modulation, primary screen, strain 972, OD600, 24 h, no modulator (AID 1090).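 Further: basal condition with compound alone and no growth modifier present; test concentration not given here.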 Conditions: S. pombe 972 growth, higher = more signal, called active from +8 up or from −8 down.
Assay [14] can be described thus: S. cerevisiae growth modulation with rapamycin, primary screen, strain BY4716, OD600, 96 h (AID 1091). Further: test concentration not given here. Conditions: higher = more signal, called active from +8 up or from −8 down.
Assay [15] concerns the target Torsin-1A-interacting protein 2 (Homo sapiens) (UniProt Q8NFQ8). Nature of the assay: LULL1 binders on small-molecule microarray, primary screen, cell lysate, human LULL1 lysate, 635/667 nm fluorescence (AID 1092).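 Further: probe is lysate of COS7 cells overexpressing human LULL1; score merges per-feature 667 nm fluorescence with signal-to-noise.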 Conditions: hLULL1 lysate binding, 635 nm fluorescence, higher = more signal.
Assay [16] can be described thus: E. coli growth modulation, two-sided OD650, primary screen, E. coli filamentation project, strain DRC41, 24 h (AID 1093).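 Further: MC1000 strain lacking acrAB efflux and sulA so SOS filamentation is blocked; test concentration not given here.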 Conditions: OD650, 24 h, higher = more signal, called active from +8 up or from −8 down.
Assay [17] is described as follows: small-molecule microarray binders of probe aLefty2, primary screen, biochemical, biotinylated probe, 635/667 nm fluorescence (AID 1094).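 Further: score merges spot fluorescence near 667 nm with spot signal-to-noise ratio.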 The conditions noted are these: higher = more signal.
For assay [18], the system named is Noggin (protein binding on small-molecule microarray). Description: Noggin binders on small-molecule microarray, primary screen, biochemical, 635/667 nm fluorescence (AID 1095).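 Further: score merges 667 nm feature fluorescence with signal to noise over triplicate slides.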 Conditions: 635 nm fluorescence, higher = more signal.
Assay [19] has as its target Neurogenic locus notch homolog protein 3 (Homo sapiens) (UniProt Q9UM47). Nature of the assay: NOTCH3 binders on small-molecule microarray, primary screen, biochemical, 635/667 nm fluorescence (AID 1096). Conditions: NOTCH3 binding, 635 nm fluorescence, higher = more signal.
A short description of assay [20]: small-molecule microarray binders of probe aEGFR, primary screen, biochemical, biotinylated probe, 635/667 nm fluorescence (AID 1097).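 Further: probe is a biotinylated anti-EGFR antibody binding compounds printed on slides; score combines fluorescence near 667 nm and signal to noise of each spot.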 Conditions: higher = more signal.

Sequence of Torsin-1A-interacting protein 2 (Homo sapiens) (Q8NFQ8 whole entry, looked up): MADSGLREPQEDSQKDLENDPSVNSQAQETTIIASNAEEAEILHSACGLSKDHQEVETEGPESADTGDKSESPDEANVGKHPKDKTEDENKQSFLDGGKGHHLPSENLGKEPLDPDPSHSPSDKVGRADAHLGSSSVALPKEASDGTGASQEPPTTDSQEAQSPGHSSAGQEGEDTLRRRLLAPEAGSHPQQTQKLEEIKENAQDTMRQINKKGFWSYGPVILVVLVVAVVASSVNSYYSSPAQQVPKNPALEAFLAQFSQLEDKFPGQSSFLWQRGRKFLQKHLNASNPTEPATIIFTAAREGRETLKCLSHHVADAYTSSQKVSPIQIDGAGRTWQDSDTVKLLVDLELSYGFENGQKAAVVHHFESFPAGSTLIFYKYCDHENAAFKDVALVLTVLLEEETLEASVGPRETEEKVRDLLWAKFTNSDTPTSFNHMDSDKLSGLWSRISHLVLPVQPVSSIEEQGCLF
Sequence of Neurogenic locus notch homolog protein 2 (Homo sapiens) (Q04721 whole entry, looked up, canonical isoform): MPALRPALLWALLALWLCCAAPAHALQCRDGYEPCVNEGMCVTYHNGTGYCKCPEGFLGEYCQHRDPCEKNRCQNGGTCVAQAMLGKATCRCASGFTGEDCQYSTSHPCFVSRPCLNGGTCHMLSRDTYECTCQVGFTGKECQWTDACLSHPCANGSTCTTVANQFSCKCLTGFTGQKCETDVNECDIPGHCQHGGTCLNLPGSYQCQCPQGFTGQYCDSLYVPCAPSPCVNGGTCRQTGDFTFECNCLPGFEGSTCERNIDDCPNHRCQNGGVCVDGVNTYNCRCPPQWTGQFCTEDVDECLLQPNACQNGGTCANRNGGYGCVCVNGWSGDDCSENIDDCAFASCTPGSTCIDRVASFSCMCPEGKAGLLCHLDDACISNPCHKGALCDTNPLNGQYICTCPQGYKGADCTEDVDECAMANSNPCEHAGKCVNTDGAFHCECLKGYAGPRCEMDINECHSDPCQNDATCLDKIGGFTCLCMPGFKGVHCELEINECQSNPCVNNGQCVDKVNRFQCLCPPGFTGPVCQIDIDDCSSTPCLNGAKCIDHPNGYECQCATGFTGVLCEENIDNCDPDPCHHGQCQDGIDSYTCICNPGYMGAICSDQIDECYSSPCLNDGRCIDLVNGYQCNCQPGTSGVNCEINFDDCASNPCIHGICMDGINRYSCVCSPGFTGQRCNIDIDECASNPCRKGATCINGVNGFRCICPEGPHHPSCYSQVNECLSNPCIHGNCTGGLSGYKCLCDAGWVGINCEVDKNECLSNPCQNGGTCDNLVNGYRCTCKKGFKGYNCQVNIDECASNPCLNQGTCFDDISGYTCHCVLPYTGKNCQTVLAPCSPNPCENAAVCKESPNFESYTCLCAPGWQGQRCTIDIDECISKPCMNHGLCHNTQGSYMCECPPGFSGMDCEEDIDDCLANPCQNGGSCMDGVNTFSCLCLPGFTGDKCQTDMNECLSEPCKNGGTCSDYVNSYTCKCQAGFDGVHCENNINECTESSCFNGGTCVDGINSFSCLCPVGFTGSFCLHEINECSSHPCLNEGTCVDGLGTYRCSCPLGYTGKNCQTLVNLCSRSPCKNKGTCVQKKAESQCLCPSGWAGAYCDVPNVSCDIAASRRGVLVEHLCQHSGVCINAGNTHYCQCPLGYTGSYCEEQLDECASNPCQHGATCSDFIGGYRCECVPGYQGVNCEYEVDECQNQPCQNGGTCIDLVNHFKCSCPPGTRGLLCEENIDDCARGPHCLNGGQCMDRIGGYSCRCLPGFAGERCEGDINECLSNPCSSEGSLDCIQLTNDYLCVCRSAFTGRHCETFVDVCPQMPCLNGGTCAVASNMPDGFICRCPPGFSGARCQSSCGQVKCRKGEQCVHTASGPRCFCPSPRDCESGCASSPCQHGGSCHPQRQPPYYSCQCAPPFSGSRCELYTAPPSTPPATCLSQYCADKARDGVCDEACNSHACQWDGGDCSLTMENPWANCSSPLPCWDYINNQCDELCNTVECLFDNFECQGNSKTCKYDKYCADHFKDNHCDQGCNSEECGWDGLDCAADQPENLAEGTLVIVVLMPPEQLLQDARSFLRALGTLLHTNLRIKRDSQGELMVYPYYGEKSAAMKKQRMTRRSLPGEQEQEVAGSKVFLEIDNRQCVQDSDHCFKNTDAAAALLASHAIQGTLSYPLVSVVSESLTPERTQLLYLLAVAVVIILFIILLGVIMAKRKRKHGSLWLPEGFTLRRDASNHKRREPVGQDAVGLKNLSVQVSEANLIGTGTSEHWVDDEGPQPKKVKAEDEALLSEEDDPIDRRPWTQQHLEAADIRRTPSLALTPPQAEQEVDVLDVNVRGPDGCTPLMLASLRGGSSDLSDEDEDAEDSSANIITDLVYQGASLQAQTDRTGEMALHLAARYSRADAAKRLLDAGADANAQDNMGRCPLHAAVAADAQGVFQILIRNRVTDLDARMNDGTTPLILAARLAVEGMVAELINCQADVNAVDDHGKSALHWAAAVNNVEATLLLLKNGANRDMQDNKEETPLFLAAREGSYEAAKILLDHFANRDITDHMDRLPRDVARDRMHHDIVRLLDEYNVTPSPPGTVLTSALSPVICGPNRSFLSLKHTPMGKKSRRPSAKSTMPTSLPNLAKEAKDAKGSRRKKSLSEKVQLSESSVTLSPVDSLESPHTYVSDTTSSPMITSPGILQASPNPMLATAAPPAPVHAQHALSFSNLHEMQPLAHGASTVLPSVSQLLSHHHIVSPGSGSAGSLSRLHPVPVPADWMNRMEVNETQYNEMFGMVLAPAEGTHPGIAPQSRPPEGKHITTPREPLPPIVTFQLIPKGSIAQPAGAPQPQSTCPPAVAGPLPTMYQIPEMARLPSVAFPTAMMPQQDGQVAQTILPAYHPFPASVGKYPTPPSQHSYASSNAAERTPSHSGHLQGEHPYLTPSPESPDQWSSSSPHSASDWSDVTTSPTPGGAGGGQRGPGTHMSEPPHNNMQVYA
Sequence of Pro-neuregulin-1, membrane-bound isoform (Homo sapiens) (Q02297 whole entry, looked up, the tested form may be a part, canonical isoform): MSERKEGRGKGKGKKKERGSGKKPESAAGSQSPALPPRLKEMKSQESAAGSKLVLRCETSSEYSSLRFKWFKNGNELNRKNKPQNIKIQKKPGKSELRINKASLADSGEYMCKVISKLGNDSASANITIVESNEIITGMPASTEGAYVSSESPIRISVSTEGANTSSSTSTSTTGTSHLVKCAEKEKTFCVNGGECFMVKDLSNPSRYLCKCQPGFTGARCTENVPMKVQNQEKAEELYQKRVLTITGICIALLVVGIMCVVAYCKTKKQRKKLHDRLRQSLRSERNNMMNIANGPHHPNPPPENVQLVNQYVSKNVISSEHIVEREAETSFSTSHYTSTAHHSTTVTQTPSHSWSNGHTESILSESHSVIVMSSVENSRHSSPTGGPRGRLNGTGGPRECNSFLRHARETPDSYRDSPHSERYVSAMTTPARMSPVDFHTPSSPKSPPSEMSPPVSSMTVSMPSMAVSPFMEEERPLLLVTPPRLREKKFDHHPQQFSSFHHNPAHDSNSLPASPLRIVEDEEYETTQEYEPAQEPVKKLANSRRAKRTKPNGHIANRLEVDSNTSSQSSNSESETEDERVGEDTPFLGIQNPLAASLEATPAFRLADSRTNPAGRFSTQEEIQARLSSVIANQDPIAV

As for `O=C1[C@H]2C=C(I)[C@H](C[C@@H]2OCCOCCO)[C@@]12CO2`, the composite z-score in [1] was -0.444; in assay [2] it was 0.97; in assay [3], -0.0877; in [4] it was 0.454; in [5] it was 0.67; in assay [6], -0.183. For the same compound, the composite z-score in assay [7] is 0.653; in [9], -0.192; in assay [10] it was 0.0722; in assay [11] it was 0.582; in assay [15], 0.6; in assay [17], -0.239. Besides, the composite z-score in [18] is 0.513; in assay [19], 0.733; in assay [20] it was -0.027. The z-score was 0.843 (inactive) in assay [8]; 0.0387 (inactive) in assay [12]; -0.342 (inactive) in assay [13]; -0.155 (inactive) in assay [14]; -0.935 (inactive) in assay [16].
Regarding `C=C(/C(=C/C[C@H](OC(C)=O)c1ccc(CO)o1)c1cnc2ccccc2c1)C(C)C`, the composite z-score in assay [1] was -0.519; in [2] it was 1.01; in [3], 0.0122; in [4], 1.01; in assay [5] it was 1.5; in [6], 1.68. Also, the composite z-score in [7] is 1.04; in assay [9] it was 0.846; in assay [10] it was -0.0296; in [11] it was 1.54; in assay [15], 2.64; in assay [17], -0.044. Also, the composite z-score was 1.6 in [18], 1.02 in assay [19] and -0.0172 in [20]. Moreover, the z-score is 0.938 (inactive) in [8]; -0.816 (inactive) in assay [12]; -1.13 (inactive) in assay [13]; 0.171 (inactive) in [14]; 0.243 (inactive) in [16].
With `O=C1CS(=O)(=O)C(c2cccc([N+](=O)[O-])c2)N1c1ccccc1` (stereo not given), the composite z-score in assay [1] turned out to be 0.63; in [2], 1.79; in assay [3], 0.467; in assay [4] it was 0.446; in [5], 0.936; in assay [6] it was 1.66. The composite z-score in assay [7] is 1.19; in [9], 0.822; in [10], 1.56; in assay [11], -0.0065; in [15] it was 1.85; in [17], 0.554. Further, the composite z-score in assay [18] was 0.253; in [19], 0.336; in assay [20], 0.583. Further, the z-score was -0.997 (inactive) in assay [8]; -2.58 (inactive) in [12]; -2.56 (inactive) in [13]; -0.811 (inactive) in assay [14]; 0.672 (inactive) in assay [16].
In the case of `CC1CC/C=C\[C@H]2OC34C=CCN(c5ccc6ccccc6c5)C(=O)[C@H]3N(CCCO)C(=O)[C@@H]4C2C(=O)O1` (stereo not given in full), the composite z-score in assay [1] is 0.932; in assay [2], -0.541; in assay [3], -0.188; in [4], -1.25; in assay [5] it was -0.746; in assay [6] it was 1.19. Moreover, the composite z-score is -0.459 in [7]; -0.757 in assay [9]; -0.19 in assay [10]; -0.131 in assay [11]; -0.546 in [15]; -0.136 in assay [17]. In addition, the composite z-score was -1.32 in assay [18], -0.562 in assay [19] and -0.193 in assay [20]. Also, the z-score in [8] was 2.62 (inactive); in assay [12], 0.116 (inactive); in assay [13], 0.398 (inactive); in assay [14] it was 0.799 (inactive); in [16], -0.696 (inactive).
For `COCCOC(=O)N1C(=O)[C@@]2(c3cc(C#CCNC(N)=O)ccc31)[C@H](C(N)=O)[C@H]1C(=O)O[C@H](c3ccccc3)[C@H](c3ccccc3)N1[C@@H]2c1ccccc1OCCO`, the composite z-score in assay [1] was -0.0102; in [2] it was 0.176; in assay [3], -0.0381; in assay [4], 0.43; in assay [5], 1.23; in assay [6], 0.667. In addition, the composite z-score stood at 0.46 in [7]; 0.931 in assay [9]; 0.107 in [10]; 1.47 in assay [11]; 2.07 in assay [15]; 0.0389 in assay [17]. For the same compound, the composite z-score is 0.506 in assay [18], 1.08 in [19] and -0.071 in assay [20]. For the same compound, the z-score is 1.94 (inactive) in assay [8]; 1 (inactive) in assay [12]; 0.346 (inactive) in assay [13]; 1.91 (inactive) in assay [14]; -0.658 (inactive) in [16].
As for `[N-]=[N+]=Nc1ccccc1C[C@@]1(C(N)=O)N=C(c2ccc(OCCCO)cc2)O[C@@H]1c1ccccc1N=[N+]=[N-]`, the composite z-score is 0.613 in [1]; 0.338 in [2]; -0.0751 in [3]; 0.684 in assay [4]; 1.45 in assay [5]; 0.467 in assay [6]. In addition, the composite z-score came to 1.26 in assay [7]; 0.493 in [9]; 0.0722 in assay [10]; 0.319 in [11]; 2.05 in [15]; 0.281 in assay [17]. For the same compound, the values for the composite z-score in assay [18], in assay [19] and in assay [20] were -0.467, 0.0955 and 0.639, respectively. The z-score is 0.0144 (inactive) in assay [8]; -0.974 (inactive) in assay [12]; -1.01 (inactive) in assay [13]; -0.933 (inactive) in assay [14]; 0.905 (inactive) in assay [16].
For the compound `COc1ccc([Si](C)(C)[C@@H]2[C@@H](CC(=O)N3Cc4ccccc4C[C@H]3CO)O[C@]3(C(=O)N(Cc4ccc(N5C(=O)c6cccc7cccc5c67)cc4)c4ccccc43)[C@H]2C)cc1`, the composite z-score in [1] was -0.184; in assay [2], 0.614; in assay [3], -0.0136; in assay [4] it was 0.637; in assay [5] it was 1.21; in [6], 0.325. The composite z-score was 1.17 in assay [7]; 0.0242 in assay [9]; -0.361 in assay [10]; 1.55 in assay [11]; 1.74 in assay [15]; 0.104 in assay [17]. Also, the values for the composite z-score in [18], in assay [19] and in [20] were 1.14, 1.04 and 0.0717, respectively. The z-score was -1.88 (inactive) in assay [8]; -0.297 (inactive) in assay [12]; 0.389 (inactive) in [13]; 1.39 (inactive) in assay [14]; -0.465 (inactive) in assay [16].
For the compound `Cc1ccc(C(C)CC(O)C2C=CC3C(=O)N(c4ccccc4)C(=O)C3N2Nc2ccccc2)o1` (stereo not given), the composite z-score is -0.172 in assay [1]; -0.314 in assay [2]; -0.087 in [3]; 0.504 in assay [4]; 1.65 in assay [5]; 1.18 in assay [6]. In addition, the composite z-score was 1.21 in assay [7]; 1.51 in assay [9]; 0.113 in assay [10]; 1.53 in assay [11]; 3.09 in [15]; 0.326 in [17]. Further, the composite z-score in assay [18] is -0.0381; in assay [19], 1.04; in [20], 0.216. The z-score is -0.0963 (inactive) in assay [8]; 0.568 (inactive) in [12]; -0.132 (inactive) in assay [13]; 0.144 (inactive) in assay [14]; -0.866 (inactive) in assay [16].
Consider `COc1ccc([Si](C)(C)[C@@H]2[C@@H](CCO)O[C@]3(C(=O)N(Cc4ccccc4)c4ccc(NC(=O)[C@H](C)O)cc43)[C@H]2C)cc1`, for which the composite z-score in [1] was -0.441; in [2] it was 0.383; in assay [3] it was -0.0505; in assay [4], 0.8; in assay [5] it was 1.23; in [6] it was 1.13. For the same compound, the composite z-score in assay [7] is 1.13; in [9], 0.559; in assay [10], 0.162; in assay [11], 1.54; in assay [15] it was 2; in assay [17] it was -0.0766. In addition, the composite z-score in assay [18] is 1.25; in assay [19] it was 1.05; in assay [20] it was -0.067. The z-score in assay [8] is -3.84 (inactive); in [12], 2.85 (inactive); in [13] it was 0.386 (inactive); in assay [14], 7.41 (inactive); in assay [16], 0.655 (inactive).
